# Experimental data reported in PubChem BioAssay AID493175 (National Center for Advancing Translational Sciences (NCATS), 2011).
# Records with an inconclusive call do not appear. Calls of active or inactive are those of the source. Calls come from the whole dose curve; as a rule, active = well fitted curve in the direction sought with a large enough effect; inconclusive = small, poorly fitted or top-dose-only effect, or another doubt; inactive = no such curve, though single readings can be large or run the other way.
# Molecular target: Luciferin 4-monooxygenase (Photinus pyralis) (UniProt P08659)
# Sequence (P08659 whole entry, looked up): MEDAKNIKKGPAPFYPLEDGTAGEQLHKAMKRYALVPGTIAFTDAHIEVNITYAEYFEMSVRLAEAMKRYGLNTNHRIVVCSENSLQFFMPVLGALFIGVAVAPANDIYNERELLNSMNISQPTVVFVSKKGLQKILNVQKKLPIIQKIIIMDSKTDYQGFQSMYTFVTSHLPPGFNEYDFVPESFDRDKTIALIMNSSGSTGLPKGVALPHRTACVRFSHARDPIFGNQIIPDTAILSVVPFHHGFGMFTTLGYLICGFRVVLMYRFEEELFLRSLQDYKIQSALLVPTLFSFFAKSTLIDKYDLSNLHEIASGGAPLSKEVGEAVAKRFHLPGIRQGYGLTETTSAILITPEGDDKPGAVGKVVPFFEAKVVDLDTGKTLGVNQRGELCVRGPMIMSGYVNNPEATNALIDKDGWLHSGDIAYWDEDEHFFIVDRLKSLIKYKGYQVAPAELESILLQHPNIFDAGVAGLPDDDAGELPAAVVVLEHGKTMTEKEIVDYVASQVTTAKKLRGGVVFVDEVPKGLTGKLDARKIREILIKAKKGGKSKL
# Assay: miR-21 counterscreen using purified firefly luciferase
# Settings: purified P. pyralis luciferase, luminescence; series mostly up to 57.5 µM
# Excerpt: MLPCN Grant: 1 R21 NS059478-01 Assay Provider: Qihong Huang, The Wistar Institute NCGC Assay Overview: MicroRNAs (miRNAs) are endogenously encoded small (~20-25 nucleotides), nonprotein-coding RNAs that are involved in post-transcriptional repression of target messenger RNAs (mRNAs) (Le and Hannon, 2004). Estimated to be involved in the regulation of 30% of all protein-coding mRNAs (Filipowicz et al., 2008), miRNAs play a significant role in many biological processes including cellular differentiation and tissue development (Ghildiyal and Zamore, 2009). […] Compounds active in the miR-21 FLuc assay were clustered using Leadscope and active chemical series were prioritized based on chemical properties, potential for medicinal chemistry optimization, and SAR. Within each chemical series, representative compounds were re-acquired to test for activity in a secondary assay based on the quality of their CRC, efficacy, and potency. This secondary assay to determine if compounds active in the miR-21 FLuc assay were just luciferase inhibitors. Compounds found active in both the miR-21 FLuc and purified FLuc assays are considered as false positives. Keywords: NIH Roadmap, MLPCN, MLSMR, qHTS, miR-21, firefly luciferase, FLuc, miRNA.
# NCGC Assay Protocol Summary: Reagents: 50mM Tris acetate, pH 7.5; 10mM Mg acetate; 10uM D-luciferin (Sigma #L9504); 10uM ATP; 0.01% Tween-20; 0.05% BSA; 10nM P. pyralis luciferase (Sigma #L9506) Control compounds used were two known firefly luciferase inhibitors (compounds (2) and (5) in Auld et al., 2010), and DMSO. Assay Summary: Three microliters containing firefly luciferase substrates in buffer (final concentrations: 50mM Tris acetate, pH 7.5, 10mM Mg acetate, 0.01% Tween-20, 0.05% BSA, 10uM D-luciferin, and 10uM ATP) are dispensed into each well of a Greiner white, solid-bottom 1536-well format plate using a flying reagent dispenser (FRD). These assay plates were then treated with 23nL of compound or DMSO using a Kalypsys pin tool, which allows for delivery of a 6-point interplate titration of each compound to the assay plate (quantitative HTS), with a final compound concentrations ranging from approximately 60 µM to 7pM. One microliter of firefly luciferase in […] Tris-acetate buffer was then delivered by FRD to each well for a final enzyme concentration of 10nM. Luciferase activity was then measured using a ViewLux CCD imager (PerkinElmer), with an average exposure time of 2-30 seconds (2X binning, medium/high gain).
Compound,outcome,"activity change, negative = inhibition"
CN(C)c1ccc(CNc2nc(-c3ccco3)nn2S(C)(=O)=O)cc1,inactive,
O=C(c1ccc(Cl)cc1)n1nc(-c2ccccc2)nc1NCc1ccco1,inactive,
Cc1ccc(NC(=O)Cn2nnc(-c3nc(-c4ccc(Cl)cc4)no3)c2N)cc1C,inactive,
Cc1ccc(C)c(Nc2nc3nonc3nc2Nc2cccc(C)c2C)c1,inactive,
CC(=O)Nc1nc2c(C)cc(NC(=O)C3CCCCC3)cc2s1,inactive,
CCCCN1C(C(=O)c2ccccc2)=C(OC(C)=O)c2ccccc2S1(=O)=O,inactive,
CCCCOc1ccccc1CC1C(=O)Nc2ccc(Br)cc21 (stereo not given),inactive,
N#Cc1cc2cc3c(cc2nc1SCC(=O)N1CCOCC1)OCO3,inactive,
COc1ccc(CNc2nc(-c3ccco3)nn2C(=O)CC(C)C)cc1,inactive,
CSc1nsc(SCC(=O)Nc2ccc(F)cc2F)n1,inactive,
Cc1cccc(OCc2nnc(SCC(=O)Nc3ccc(N4CCOCC4)cc3)o2)c1,inactive,
COc1cccc(-n2nnc(-c3nc(-c4cccs4)no3)c2N)c1,inactive,
COc1ccccc1NC(=O)CSc1nnc(-c2ccccn2)o1,inactive,
CCC(=O)n1nc(-c2cccnc2)nc1NCc1ccc(F)cc1,inactive,
Cc1ccc(C(=O)Nc2ccc3c(c2)N(C)C(=O)c2ccccc2S3)cc1F,inactive,
Cc1cccc(-c2nnc(SCC(=O)Nc3ccc(C)c(C)c3)o2)c1,inactive,
c1ccc(C2=Nn3c(nnc3-c3cc(-c4ccccc4)n[nH]3)SC2)cc1,,-18.1% [at 2.3 µM] (inactive)
O=C(CSc1nnc(-c2ccc(Cl)cc2)o1)Nc1ccc(F)cc1,inactive,
CCS(=O)(=O)c1ncc(Cl)c(C(=O)Nc2ccc(S(=O)(=O)N(C)c3ccccc3)cc2)n1,inactive,
Cc1c(-c2nc(-c3ccc(C(F)(F)F)cc3)no2)n(C)oc1=O,inactive,

Compound,outcome,"activity change, negative = inhibition"
Cc1cc(C)n2c(SCc3ccccc3Cl)nnc2n1,inactive,
CC(=O)c1cnc2nc(SCc3ccccc3)nn2c1C,inactive,
CC1=C(c2ccc(C)c(C)c2)S(=O)(=O)N=C1N1CCC(C(=O)NCCc2ccc(Cl)cc2)CC1,inactive,
Cc1cc(Nc2cccc(C(F)(F)F)c2)nc2ccc(NC(=O)c3cccnc3)cc12,inactive,
O=C(CSc1nnc(-c2cccnc2)o1)Nc1cccc(Cl)c1,inactive,
COc1ccc(C(=O)Nc2nnc(C(C)C)s2)cc1OC,inactive,
CC(C)S(=O)(=O)c1oc(-c2ccc(F)cc2)nc1S(=O)(=O)c1ccc(F)cc1,inactive,
CS(=O)(=O)c1ncc(Cl)c(C(=O)N2CCN(c3cccc(Cl)c3)CC2)n1,inactive,
COc1ccccc1Nc1nn2c(=O)c3ccc(C(=O)NCc4cccs4)cc3nc2s1,inactive,
COc1ccccc1NC(=O)C/C(C)=N/NC(=O)c1ccccn1,inactive,
O=C(CSc1nnc(-c2ccc(O)cc2)o1)Nc1ccccc1Br,inactive,
COc1ccc(CCNc2ncnc3c2cnn3-c2cc(Cl)ccc2C)cc1,inactive,
Cn1c(=O)[nH]c2cc(-c3noc(-c4ccc(F)cc4)n3)ccc21,inactive,
CCc1nonc1NC(=O)c1oc2cc(C)c(C)cc2c1C,inactive,
COc1ccc(NC(=O)c2ncn(-c3ccccc3)n2)cc1Cl,inactive,
CS(=O)(=O)n1nc(-c2ccc(Cl)cc2)nc1SCc1ccccc1,inactive,
CCS(=O)(=O)c1ncc(Cl)c(C(=O)N2CCN(c3cccc(Cl)c3)CC2)n1,inactive,
Cc1ccc(-c2csc(NC(=O)CSc3nc4ccccc4o3)n2)cc1,inactive,
COc1ccccc1NC(=O)c1sc2nc3c(cc2c1N)CN(Cc1ccccc1)CC3,inactive,
Cc1ccc(CNc2nc(-c3ccco3)nn2S(C)(=O)=O)cc1,inactive,
